Cytotoxicity call data for 18 compounds are collected here from the antibiotic and cytotoxicity screens of Wong et al. (2023).

Structures are written as SMILES. Screen size: about 39,000 compounds; about 3,300 (8.5%) were called active. The entries come from a sample that favours actives as a whole.

This assay has as its system HepG2. As to the kind of experiment: cytotoxicity call (relative viability < 0.9). As to conditions: 10 µM.
In the case of `COc1ccc2[nH]cc(CCNC(C)=O)c2c1`, the cytotoxicity call is “inactive”.

Take `CC(C)(Sc1cc(C(C)(C)C)c(O)c(C(C)(C)C)c1)Sc1cc(C(C)(C)C)c(O)c(C(C)(C)C)c1`: the cytotoxicity call was “inactive”.

As to `C[C@@H]1CN([C@@H](C)CO)C(=O)Cc2cc(NC(=O)C3CCCCC3)ccc2O[C@@H]1CN(C)S(C)(=O)=O`, the cytotoxicity call was “inactive”.

As for `O=C(NCCCN1CCOCC1)[C@H]1[C@@H]2C=C[C@@]3(CN(Cc4cccs4)C(=O)[C@@H]13)O2`, the cytotoxicity call was “inactive”.

Take `CS(=O)(=O)Nc1ccc2c(c1)[C@@H]1C[C@H](CC(=O)NCC3CC3)O[C@@H](CO)[C@@H]1O2`: the cytotoxicity call was “inactive”.

On to `C[C@H](CO)N1C[C@H](C)[C@@H](CN(C)C(=O)C2CCOCC2)Oc2ncc(C#CCc3ccccc3)cc2C1=O`, for which the cytotoxicity call was “inactive”.

In the case of `Cc1noc(C)c1S(=O)(=O)Nc1ccc2c(c1)C(=O)N([C@H](C)CO)C[C@@H](C)[C@@H](CN(C)C(=O)Nc1ccc(F)cc1)OCCCC[C@@H](C)O2`, the cytotoxicity call is “inactive”.

Turning to `CCc1nc2ccc(C(=O)Nc3ccc4c(c3)OCC(=O)N4)cn2c1N(CC)Cc1cccc(Br)c1`, the cytotoxicity call is “inactive”.

With `C[C@@H]1CN([C@H](C)CO)C(=O)Cc2cc(NC(=O)Nc3ccc(C(F)(F)F)cc3)ccc2O[C@H]1CN(C)CC1CCCCC1`, the cytotoxicity call was “active”.

On to `CN(C)C(=O)C[C@H]1CC[C@H]2[C@@H](COC[C@H](O)CN2S(=O)(=O)c2ccccc2)O1`, for which the cytotoxicity call is “inactive”.

As to `COc1ccc2c3c([nH]c2c1)[C@H](CO)N(C[C@]13CN(CC2CCCCC2)C1)S(=O)(=O)c1cn(cn1)C`, the cytotoxicity call is “inactive”.

With `CCCCOc1cc(C(=O)OCCN(CC)CC)ccc1N.Cl`, the cytotoxicity call was “inactive”.

`C[C@H](CO)N1C[C@H](C)[C@H](CN(C)Cc2ccc(C(F)(F)F)cc2)OCCCC[C@H](C)Oc2ccc(NC(=O)NC3CCCCC3)cc2C1=O`: the cytotoxicity call was “inactive”.

For `C[C@H](CO)N1C[C@H](C)[C@H](CN(C)Cc2ccc(Oc3ccccc3)cc2)Oc2ccc(NC(=O)Nc3ccc(C(F)(F)F)cc3)cc2C1=O`, the cytotoxicity call is “active”.

Turning to `Cc1ccc(S(=O)(=O)N(C)C[C@H]2OCCCC[C@@H](C)Oc3ccc(NC(=O)NC4CCCCC4)cc3C(=O)N([C@H](C)CO)C[C@@H]2C)cc1`, the cytotoxicity call was “inactive”.

Take `C[C@@H]1CCCCO[C@@H](CN(C)Cc2ccccc2)[C@H](C)CN([C@@H](C)CO)C(=O)c2cc(NC(=O)Nc3cccc4ccccc34)ccc2O1`: the cytotoxicity call was “inactive”.

With `C[C@@H]1CN([C@H](C)CO)C(=O)c2c(c3ccccc3n2C)-c2ccccc2CO[C@@H]1CN(C)S(=O)(=O)c1ccc(Cl)cc1`, the cytotoxicity call was “inactive”.

Regarding `Cc1ccc(S(=O)(=O)Nc2ccc3c(c2)C(=O)N([C@H](C)CO)C[C@@H](C)[C@H](CN(C)Cc2ccc(Cl)c(Cl)c2)OCCCC[C@H](C)O3)cc1`, the cytotoxicity call was “active”.
